Screening data as filed in PubChem.
LASV entry inh: qHTS for Inhibitors of binding or entry into cells for Lassa Virus; 1.2% of 300,000 active; Lassa virus pseudotype entry inhibition, cell reporter; Potency, µM (titrated, usually from 37.9 µM), actives largely listed as inhibitors; calls by dose curve; tested in HEK293 cells; also: nearly all actives have a fitted effect of over 50% in size
Cycloheximide cs: Cycloheximide Counterscreen for Small Molecule Inhibitors of Shiga Toxin; AID 2314, 2010; 12% of 300,000 active; max response, %; cell reporter, cycloheximide protein synthesis inhibition counterscreen; in the data active = max response mostly above about 13%, no sharp cut-off; inactive = mostly below about 14%; also: read at 38.3 µM for the half of the compounds with a filed dose
Shiga inhibitor: A qHTS for Small Molecule Inhibitors of Shiga Toxin; inhibition, % at 38.7 µM; AID 2315, 2010; 9.2% of 290,000 active; Vero cells, Shiga toxin protein synthesis inhibition reporter; in the data active = inhibition mostly above about 28%, no sharp cut-off; inactive = mostly below about 43%
Marburg entry inh: qHTS for inhibitors of binding or entry into cells for Marburg Virus; Potency, µM (titrated, usually from 37.8 µM), hits mostly inhibitors; Marburg virus pseudotyped entry inhibition, cell reporter; 1.8% of 300,000 active; AID 540276, 2011; calls by dose curve; tested in HEK293 cells
Large screens that a line does not name were inactive. This is a sample that favours compounds with a hit; in the whole collection about 12% have one here.

CCOC(=O)c1ccccc1NC(=O)CSc1ncc(C(=O)OCC)c(N)n1	none
Cc1ccc(SCC(CC(C)C)N2CCN(C)CCC2=O)cc1 (centres undefined)	Cycloheximide cs 32.7, Shiga inhibitor 71.7 (no result: LASV entry inh, Marburg entry inh)
Cc1ccccc1CNC(=O)Cc1ccccc1[N+](=O)[O-]	LASV entry inh inconclusive, Cycloheximide cs 58, Shiga inhibitor 62, Marburg entry inh inconclusive
COc1ncnc2sc(-c3ccccc3)cc12	Cycloheximide cs 66.1
Cc1cc(Cl)ccc1NC(=O)CN1CCCC1	LASV entry inh inconclusive
CCn1c(=O)c2cc(C(=O)NCc3cc(OC)ccc3OC)sc2c2ccccc21	none (no result: Cycloheximide cs, Shiga inhibitor)
C/C(=N\OCc1ccccc1C#N)c1cc2ccccc2o1	Cycloheximide cs 35.8, Shiga inhibitor 71.2
NC(N)=Nc1nc(-c2ccccc2)c2cc(F)ccc2n1	Marburg entry inh inconclusive
O=[N+]([O-])c1cc(-c2cnc3ccccc3n2)ccc1Oc1ccc(Br)cc1	Cycloheximide cs 29.2, Shiga inhibitor 110.6, Marburg entry inh inconclusive
COc1ccc(OC)c(-c2csc(NC(=O)CSc3ccccc3)n2)c1	LASV entry inh 16.4µM, Marburg entry inh inconclusive
Nc1c(Cl)ncnc1N/N=C/c1cccnc1	Cycloheximide cs 15
O=C(COc1cc2oc(=O)c3c(c2cc1Cl)CCC3)NCc1ccncc1	none (no result: LASV entry inh, Marburg entry inh)
CCCC1C(=O)n2c(nc3ccccc32)N=C1C (centres undefined)	none (no result: LASV entry inh, Cycloheximide cs, Shiga inhibitor)
COc1cc(C(=O)Nc2ccc(NC(C)=O)cc2)ccc1OCc1ccccc1	none
COc1ccc2nc(NC(=O)CCN3C(=O)c4ccccc4C3=O)sc2c1	none
CCc1nc2sc3ccccc3c(=O)c2c(=O)n1CCOC	none
Cc1ccccc1Cn1c(Oc2ccccc2F)nc2c1c(=O)n(C)c(=O)n2C	none (no result: Cycloheximide cs, Shiga inhibitor, Marburg entry inh)
Cc1ccccc1-c1nnc(SCc2ccccc2)o1	Cycloheximide cs 31.8, Shiga inhibitor 84.2, Marburg entry inh inconclusive
O=C(COC(=O)c1ccccc1[N+](=O)[O-])NCCCc1ccccc1	Cycloheximide cs 37.7, Shiga inhibitor 70.3 (no result: LASV entry inh, Marburg entry inh)
CCCc1c(C(=O)Nc2ccc(OC)cc2)cnn1-c1ccccc1	Cycloheximide cs 22, Shiga inhibitor 54 (no result: LASV entry inh, Marburg entry inh)
O=C(Nc1cccc(C(=O)N2CCCCC2)c1)c1ccc(Cl)cc1	Cycloheximide cs 29.3 (no result: LASV entry inh, Marburg entry inh)
CNC(=O)c1csc(-c2ccc(Cl)cc2)n1	Cycloheximide cs 38, Shiga inhibitor 47
Cc1ccc(-c2nc(S(=O)(=O)c3ccc(C)cc3)c(SCC(=O)NC3CCCCC3)o2)cc1	none (no result: Cycloheximide cs, Shiga inhibitor)
Cc1c(Cl)cccc1NC(=O)CSc1nc(=O)n(CCN2CCOCC2)c2c1CCC2	none (no result: Cycloheximide cs, Shiga inhibitor, Marburg entry inh)
CC(C)C(=O)Nc1ccc2nc(SCC(=O)N3CCCC3)sc2c1	none (no result: Cycloheximide cs, Shiga inhibitor)
Cc1ccc(C(=O)Nc2ccc(C(=O)N/N=C/c3ccccn3)cc2)cc1	Cycloheximide cs 25, Shiga inhibitor 31
N/C(=N\OC(=O)c1ccc([N+](=O)[O-])cc1Cl)c1ccccn1	LASV entry inh inconclusive, Cycloheximide cs 14.0, Marburg entry inh inconclusive
CC(=O)c1cccc(NC(=S)NCc2ccco2)c1	none (no result: LASV entry inh, Marburg entry inh)
C[n+]1ccc(C(=O)Nc2ccccc2Cl)cc1	none (no result: LASV entry inh, Marburg entry inh)
CCCN(CCC)CCNC(=O)C1CCCN(S(=O)(=O)c2cccc3nsnc23)C1 (centres undefined)	none (no result: Cycloheximide cs, Shiga inhibitor)
CCN1CCN(c2cc(C)c3cc(NC(=S)N4CCCC(C)C4)ccc3n2)CC1 (centres undefined)	LASV entry inh inconclusive, Cycloheximide cs 33, Shiga inhibitor 62, Marburg entry inh 7.9µM
Cc1ccc(/C=C/C(=O)Nc2ccccc2C(N)=O)o1	Marburg entry inh inconclusive (no result: Cycloheximide cs, Shiga inhibitor)
COc1cc(Cl)ccc1OCc1cc(C(=O)N(C)CCc2cnn(C)c2)no1	Cycloheximide cs 64, Shiga inhibitor 115 (no result: LASV entry inh, Marburg entry inh)
COc1cccc(OCc2cc(C(=O)NCc3cnc4ccccn34)no2)c1	none (no result: LASV entry inh, Marburg entry inh)
O=S(=O)(NC1CCCC1)c1cccc(-c2nnc(-c3ccccc3)o2)c1	Cycloheximide cs 30
Cc1ccc([N+](=O)[O-])c(OCCN2CCc3ccccc3C2)c1	Cycloheximide cs 16.0 (no result: LASV entry inh, Marburg entry inh)
CC(C)CN(CCCNC(=O)CN1C(=O)COc2ccc(S(=O)(=O)N3CCCC3)cc21)CC(C)C	none (no result: LASV entry inh, Marburg entry inh)
O=C(NC(=S)Nc1ccc(Br)c(Cl)c1)C1CC1	Cycloheximide cs 26, Shiga inhibitor 32 (no result: LASV entry inh, Marburg entry inh)
Cc1cc(N2CCC(C)CC2)nc2ccc(NC(=O)/C=C/c3cccc(Cl)c3)cc12	none (no result: Cycloheximide cs, Shiga inhibitor)
CCc1ccc(NC(=O)c2ccc(CN3CC(=O)N4CCCCC4C3=O)cc2)cc1 (centres undefined)	none (no result: Cycloheximide cs, Shiga inhibitor, Marburg entry inh)
CC1CCN(c2ncnc3c2c(-c2ccccc2)cn3-c2ccc(Br)cc2)CC1	none (no result: Cycloheximide cs, Shiga inhibitor, Marburg entry inh)
COc1cc2c(cc1OC)CN(C(=O)c1cccc(S(=O)(=O)N3CCc4ccccc43)c1)CC2	LASV entry inh 3.98µM, Marburg entry inh 3.98µM (no result: Cycloheximide cs, Shiga inhibitor)
Cc1ccc(CSc2nc3ccccc3c(=O)[nH]2)cc1	Cycloheximide cs 38
CCOC(=O)CSc1ncc(-c2ccc([N+](=O)[O-])cc2)[nH]1	Marburg entry inh inconclusive
CCc1ccc(/C=N/NC(=O)Cc2ccc(OC)c(OC)c2)s1	Marburg entry inh inconclusive
Cc1cccc(NC(=S)NC2CCSc3ccccc32)c1 (centres undefined)	Marburg entry inh inconclusive
Cc1nc2c(ccc3nc(NC(=O)Cc4ccccc4)sc32)s1	LASV entry inh inconclusive, Cycloheximide cs 35.9, Shiga inhibitor 35.7, Marburg entry inh inconclusive
CC(=O)c1sc(NC(=O)c2ccc(Br)o2)nc1C	Cycloheximide cs 37.7, Shiga inhibitor 34.4 (no result: LASV entry inh, Marburg entry inh)
O=C(CCCOc1ccc(Cl)cc1Cl)N1CCCc2ccccc21	Cycloheximide cs 29.7, Shiga inhibitor 55.8
COc1cc(-c2nc(-c3cccc(C(F)(F)F)c3)no2)cc(OC)c1OC	Marburg entry inh inconclusive
Cc1ccc2oc(C(=O)NCC(c3ccco3)N(C)C)c(C)c2c1 (centres undefined)	Cycloheximide cs 41, Shiga inhibitor 75 (no result: LASV entry inh, Marburg entry inh)
CSCCC(=O)N1CCC(n2nccc2NC(=O)c2ccc3c(c2)OCO3)CC1	Cycloheximide cs 54, Shiga inhibitor 65, Marburg entry inh inconclusive
Cc1nonc1NC(=O)CSc1nc2ccccc2[nH]1	LASV entry inh inconclusive
Cc1cc(C(=O)CN2C(=O)c3ccccc3S2(=O)=O)c(C)n1-c1ccccc1	LASV entry inh 1.6µM, Marburg entry inh 8.9µM
Cc1cc(C)c(NC(=O)CCCSc2nnc(N)s2)c(C)c1	none (no result: LASV entry inh, Marburg entry inh)
Cc1ccsc1C(=O)N1CCCC(CCC(=O)N2CCN(c3ccccn3)CC2)C1 (centres undefined)	none (no result: LASV entry inh, Marburg entry inh)
CN(C)c1ccc(/C=N\NC(=O)c2csnn2)cc1	LASV entry inh inconclusive, Cycloheximide cs 18, Shiga inhibitor 32, Marburg entry inh 14µM
O=C(Nc1ccc(Cl)c(Cl)c1)Nc1ccc(N2CCCC2)c(S(=O)(=O)Nc2ccccc2Cl)c1	LASV entry inh 8.9µM, Marburg entry inh inconclusive
Cc1ccc(/C=N/NC(=O)Cc2ccc(O)cc2)s1	Cycloheximide cs 27.2 (no result: LASV entry inh, Marburg entry inh)
O=C(CCNC(=O)c1ccco1)Nc1nc2ccccc2s1	none (no result: Cycloheximide cs, Shiga inhibitor)
COc1ccc(C2=C/C(=C\c3ccc(OC(C)=O)cc3)C(=O)O2)cc1	Cycloheximide cs 40, Shiga inhibitor 87
CN=C(NC#N)NCCSCC1N=CN=C1C (centres undefined)	none (no result: LASV entry inh, Cycloheximide cs, Shiga inhibitor)
Cc1oc(-c2ccccc2F)nc1CS(=O)CC(=O)NCc1ccc(F)cc1 (centres undefined)	none (no result: LASV entry inh, Marburg entry inh)
COc1ccc2sc3ccccc3c(=O)c2c1OC	LASV entry inh inconclusive, Cycloheximide cs 34, Shiga inhibitor 71
O=C(Nc1ccc(Oc2cccnc2)cc1)c1ccccc1Cl	Cycloheximide cs 27
CC(=O)Nc1sc2c(c1CN1CCCC1)CCCC2	Marburg entry inh inconclusive
Cc1ccc(-c2nc3cc(NS(=O)(=O)c4ccc(C)cc4)ccc3o2)cc1	none
